{
  "source": "the supplement of paper PMC11732987",
  "about": "“Enantioselective OTUD7B fragment discovery through chemoproteomics screening and high-throughput optimisation” (Communications Chemistry, 2025)",
  "test_in_all_cases": "log2 ratio of Biotin-Ahx-Ub-VS probe labelling (fragment/DMSO); higher = less target engagement (more negative = stronger competition), active = hit call of the paper (q ≤ 0.05, log2 ratio ≤ -1)",
  "conditions_in_all_cases": "compound concentration: 200 uM; treatment time: 3 h",
  "key": {"[1]": {"molecular_target": "T1, USP19 (UniProt O94966)", "T1 sequence (whole entry)": "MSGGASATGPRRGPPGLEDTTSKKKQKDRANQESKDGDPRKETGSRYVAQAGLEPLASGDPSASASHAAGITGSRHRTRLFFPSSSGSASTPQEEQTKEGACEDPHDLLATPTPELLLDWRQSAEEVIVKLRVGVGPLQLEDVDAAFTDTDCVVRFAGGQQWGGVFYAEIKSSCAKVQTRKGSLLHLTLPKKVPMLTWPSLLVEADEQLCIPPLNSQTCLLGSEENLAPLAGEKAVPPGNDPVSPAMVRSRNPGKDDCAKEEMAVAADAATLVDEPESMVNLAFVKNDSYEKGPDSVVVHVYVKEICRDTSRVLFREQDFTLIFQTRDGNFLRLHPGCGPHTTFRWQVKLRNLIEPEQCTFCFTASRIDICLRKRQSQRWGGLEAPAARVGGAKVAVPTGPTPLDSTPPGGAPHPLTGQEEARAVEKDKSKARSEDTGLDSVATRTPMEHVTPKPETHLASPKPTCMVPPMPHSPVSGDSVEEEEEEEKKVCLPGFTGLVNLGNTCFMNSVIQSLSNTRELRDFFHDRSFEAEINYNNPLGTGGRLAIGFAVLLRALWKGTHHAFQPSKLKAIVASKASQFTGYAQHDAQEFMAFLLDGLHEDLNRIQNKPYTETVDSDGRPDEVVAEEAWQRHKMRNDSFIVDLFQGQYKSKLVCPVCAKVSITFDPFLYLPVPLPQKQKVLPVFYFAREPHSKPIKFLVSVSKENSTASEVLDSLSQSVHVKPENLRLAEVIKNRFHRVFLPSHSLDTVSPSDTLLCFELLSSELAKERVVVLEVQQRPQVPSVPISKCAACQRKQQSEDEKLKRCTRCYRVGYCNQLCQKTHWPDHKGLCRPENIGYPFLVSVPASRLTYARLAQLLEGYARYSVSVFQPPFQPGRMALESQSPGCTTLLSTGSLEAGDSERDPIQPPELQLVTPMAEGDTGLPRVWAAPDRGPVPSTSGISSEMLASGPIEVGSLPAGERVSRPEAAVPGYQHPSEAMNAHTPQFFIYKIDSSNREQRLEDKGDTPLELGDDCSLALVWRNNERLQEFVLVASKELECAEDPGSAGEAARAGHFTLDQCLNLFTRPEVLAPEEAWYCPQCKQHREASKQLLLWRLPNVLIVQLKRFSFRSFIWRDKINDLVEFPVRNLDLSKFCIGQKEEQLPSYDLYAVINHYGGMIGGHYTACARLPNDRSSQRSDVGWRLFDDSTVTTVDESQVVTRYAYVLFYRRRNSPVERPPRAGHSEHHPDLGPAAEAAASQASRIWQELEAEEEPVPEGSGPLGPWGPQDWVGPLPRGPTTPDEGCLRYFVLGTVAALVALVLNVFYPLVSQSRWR", "outline": "(§1)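 Triplicate samples of HEK293T lysate, 495 µg each, received fragment at 200 µM or vehicle for 3 h, followed by Biotin-Ahx-Ub-VS (0.5 µM final) for 1 h. After NeutrAvidin enrichment of labelled DUBs and LysC/trypsin digestion, peptides were run by diaPASEF LC-MS/MS. The values are average log2 fragment/vehicle ratios from global-median-normalised Spectronaut label-free quantities, tested by unpaired t-test on proteins having ≥2 unique peptides.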"}, "[2]": {"molecular_target": "T2, USP22 (UniProt Q9UPT9)", "T2 sequence (whole entry)": "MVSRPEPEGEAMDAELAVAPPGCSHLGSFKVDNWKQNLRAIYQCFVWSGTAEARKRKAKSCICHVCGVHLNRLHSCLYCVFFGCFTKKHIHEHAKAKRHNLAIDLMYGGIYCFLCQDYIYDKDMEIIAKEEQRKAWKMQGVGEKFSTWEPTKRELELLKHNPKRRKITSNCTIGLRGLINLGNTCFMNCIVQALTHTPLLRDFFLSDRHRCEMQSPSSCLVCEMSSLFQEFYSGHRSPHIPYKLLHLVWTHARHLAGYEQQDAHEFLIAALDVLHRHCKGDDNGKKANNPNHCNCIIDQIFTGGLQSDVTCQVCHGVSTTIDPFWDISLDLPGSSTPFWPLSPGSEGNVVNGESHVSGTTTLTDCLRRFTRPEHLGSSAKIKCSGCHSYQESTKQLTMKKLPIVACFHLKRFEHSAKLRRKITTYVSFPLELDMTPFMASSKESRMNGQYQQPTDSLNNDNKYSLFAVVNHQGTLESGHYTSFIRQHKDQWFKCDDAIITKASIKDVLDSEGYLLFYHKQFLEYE", "outline": "as §1"}, "[3]": {"molecular_target": "USP24 (UniProt Q9UPU5)", "sequence (Q9UPU5 whole entry)": "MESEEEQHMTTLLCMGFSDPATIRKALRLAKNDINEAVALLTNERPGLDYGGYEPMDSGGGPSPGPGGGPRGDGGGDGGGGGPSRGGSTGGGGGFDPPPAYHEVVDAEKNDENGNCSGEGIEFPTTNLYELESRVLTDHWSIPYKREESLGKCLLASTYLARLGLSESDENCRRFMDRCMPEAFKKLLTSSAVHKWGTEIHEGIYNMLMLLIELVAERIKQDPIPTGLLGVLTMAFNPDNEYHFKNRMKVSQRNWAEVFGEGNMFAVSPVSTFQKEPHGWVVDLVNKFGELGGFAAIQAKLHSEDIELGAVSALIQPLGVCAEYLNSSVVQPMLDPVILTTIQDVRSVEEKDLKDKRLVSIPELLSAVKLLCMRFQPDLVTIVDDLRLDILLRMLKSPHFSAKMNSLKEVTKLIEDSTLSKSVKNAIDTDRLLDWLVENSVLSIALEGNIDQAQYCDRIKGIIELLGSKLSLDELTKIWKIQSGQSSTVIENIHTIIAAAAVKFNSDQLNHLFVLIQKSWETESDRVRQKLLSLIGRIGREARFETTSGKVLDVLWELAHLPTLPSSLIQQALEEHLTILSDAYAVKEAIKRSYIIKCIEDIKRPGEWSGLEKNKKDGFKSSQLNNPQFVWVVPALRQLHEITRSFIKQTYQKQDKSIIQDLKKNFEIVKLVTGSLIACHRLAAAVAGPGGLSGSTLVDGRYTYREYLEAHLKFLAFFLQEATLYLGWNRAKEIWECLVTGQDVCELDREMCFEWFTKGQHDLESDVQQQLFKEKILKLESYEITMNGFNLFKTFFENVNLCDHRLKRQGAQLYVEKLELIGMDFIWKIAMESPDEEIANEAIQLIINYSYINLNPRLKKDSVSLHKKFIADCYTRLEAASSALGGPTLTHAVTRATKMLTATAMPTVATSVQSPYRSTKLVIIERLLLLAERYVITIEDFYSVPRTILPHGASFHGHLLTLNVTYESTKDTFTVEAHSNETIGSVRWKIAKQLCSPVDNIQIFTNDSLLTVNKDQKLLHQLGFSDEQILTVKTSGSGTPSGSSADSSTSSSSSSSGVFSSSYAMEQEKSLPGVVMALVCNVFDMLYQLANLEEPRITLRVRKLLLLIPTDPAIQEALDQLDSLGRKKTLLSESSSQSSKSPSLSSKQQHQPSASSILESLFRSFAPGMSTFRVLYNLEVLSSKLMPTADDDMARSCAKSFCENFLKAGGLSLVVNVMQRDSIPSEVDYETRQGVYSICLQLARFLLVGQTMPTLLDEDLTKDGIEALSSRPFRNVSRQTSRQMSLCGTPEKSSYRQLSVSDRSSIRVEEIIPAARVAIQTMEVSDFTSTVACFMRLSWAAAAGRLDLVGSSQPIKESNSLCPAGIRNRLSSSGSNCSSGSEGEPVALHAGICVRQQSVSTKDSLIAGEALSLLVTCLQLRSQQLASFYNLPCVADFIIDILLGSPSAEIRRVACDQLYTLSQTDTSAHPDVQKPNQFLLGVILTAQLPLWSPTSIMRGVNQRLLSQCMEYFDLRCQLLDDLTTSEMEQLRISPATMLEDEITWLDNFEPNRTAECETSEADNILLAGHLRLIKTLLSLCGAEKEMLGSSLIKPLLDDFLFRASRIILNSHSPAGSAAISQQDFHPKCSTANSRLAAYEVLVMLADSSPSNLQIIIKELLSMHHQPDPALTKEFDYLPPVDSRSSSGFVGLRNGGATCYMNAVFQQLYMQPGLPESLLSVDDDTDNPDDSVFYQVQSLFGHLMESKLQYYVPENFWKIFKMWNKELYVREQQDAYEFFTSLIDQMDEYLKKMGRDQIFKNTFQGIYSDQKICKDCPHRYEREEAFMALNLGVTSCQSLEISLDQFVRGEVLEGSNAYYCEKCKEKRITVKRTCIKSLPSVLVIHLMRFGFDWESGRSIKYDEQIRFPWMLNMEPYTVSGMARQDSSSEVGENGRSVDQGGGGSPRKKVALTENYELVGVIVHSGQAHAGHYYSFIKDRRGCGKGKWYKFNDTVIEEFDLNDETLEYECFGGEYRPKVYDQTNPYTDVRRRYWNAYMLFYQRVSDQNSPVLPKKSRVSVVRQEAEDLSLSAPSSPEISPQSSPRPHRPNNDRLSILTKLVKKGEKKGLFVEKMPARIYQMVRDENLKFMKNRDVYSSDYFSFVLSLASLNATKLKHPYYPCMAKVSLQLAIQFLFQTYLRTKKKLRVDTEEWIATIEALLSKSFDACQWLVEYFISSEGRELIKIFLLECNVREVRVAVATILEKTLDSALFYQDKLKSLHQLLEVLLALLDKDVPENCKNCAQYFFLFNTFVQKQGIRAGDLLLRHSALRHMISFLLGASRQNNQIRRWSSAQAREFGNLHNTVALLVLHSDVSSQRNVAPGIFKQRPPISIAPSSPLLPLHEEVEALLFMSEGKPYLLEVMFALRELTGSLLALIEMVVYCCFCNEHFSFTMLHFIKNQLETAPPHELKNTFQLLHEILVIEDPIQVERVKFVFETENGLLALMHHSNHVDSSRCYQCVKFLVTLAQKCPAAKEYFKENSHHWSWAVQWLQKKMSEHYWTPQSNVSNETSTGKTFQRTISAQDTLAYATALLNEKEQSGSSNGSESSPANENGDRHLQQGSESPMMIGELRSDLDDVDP", "outline": "as §1"}, "[4]": {"molecular_target": "T3, USP25 (UniProt Q9UHP3)", "T3 sequence (whole entry)": "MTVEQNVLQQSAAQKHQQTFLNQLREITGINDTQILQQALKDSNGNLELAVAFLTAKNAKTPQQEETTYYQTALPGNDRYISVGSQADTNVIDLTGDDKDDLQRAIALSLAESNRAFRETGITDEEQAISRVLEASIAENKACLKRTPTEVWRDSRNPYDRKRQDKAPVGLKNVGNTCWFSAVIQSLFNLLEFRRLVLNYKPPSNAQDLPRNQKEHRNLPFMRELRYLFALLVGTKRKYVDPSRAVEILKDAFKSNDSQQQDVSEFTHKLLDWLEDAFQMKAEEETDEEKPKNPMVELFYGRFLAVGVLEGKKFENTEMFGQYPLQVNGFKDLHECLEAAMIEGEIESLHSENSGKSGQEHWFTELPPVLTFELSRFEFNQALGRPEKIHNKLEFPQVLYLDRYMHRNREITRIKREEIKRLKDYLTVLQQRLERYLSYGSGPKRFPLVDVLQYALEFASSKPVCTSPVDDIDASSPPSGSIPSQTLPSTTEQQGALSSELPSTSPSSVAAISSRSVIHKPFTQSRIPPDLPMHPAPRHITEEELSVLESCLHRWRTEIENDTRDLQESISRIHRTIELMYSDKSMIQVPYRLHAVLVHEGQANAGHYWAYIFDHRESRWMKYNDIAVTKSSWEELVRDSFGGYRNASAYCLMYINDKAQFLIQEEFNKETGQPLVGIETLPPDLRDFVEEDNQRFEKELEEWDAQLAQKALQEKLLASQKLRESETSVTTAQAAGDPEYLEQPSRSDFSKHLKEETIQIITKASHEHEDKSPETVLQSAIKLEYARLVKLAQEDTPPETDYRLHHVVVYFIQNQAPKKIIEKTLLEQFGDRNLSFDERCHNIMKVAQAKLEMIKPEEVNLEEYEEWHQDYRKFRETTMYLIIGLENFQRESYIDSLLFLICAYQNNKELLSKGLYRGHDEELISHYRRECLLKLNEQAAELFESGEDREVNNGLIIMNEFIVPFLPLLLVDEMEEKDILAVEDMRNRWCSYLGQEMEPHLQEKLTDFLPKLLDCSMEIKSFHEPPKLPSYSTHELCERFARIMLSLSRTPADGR", "outline": "as §1"}, "[5]": {"molecular_target": "T4, USP28 (UniProt Q96RU2)", "T4 sequence (whole entry)": "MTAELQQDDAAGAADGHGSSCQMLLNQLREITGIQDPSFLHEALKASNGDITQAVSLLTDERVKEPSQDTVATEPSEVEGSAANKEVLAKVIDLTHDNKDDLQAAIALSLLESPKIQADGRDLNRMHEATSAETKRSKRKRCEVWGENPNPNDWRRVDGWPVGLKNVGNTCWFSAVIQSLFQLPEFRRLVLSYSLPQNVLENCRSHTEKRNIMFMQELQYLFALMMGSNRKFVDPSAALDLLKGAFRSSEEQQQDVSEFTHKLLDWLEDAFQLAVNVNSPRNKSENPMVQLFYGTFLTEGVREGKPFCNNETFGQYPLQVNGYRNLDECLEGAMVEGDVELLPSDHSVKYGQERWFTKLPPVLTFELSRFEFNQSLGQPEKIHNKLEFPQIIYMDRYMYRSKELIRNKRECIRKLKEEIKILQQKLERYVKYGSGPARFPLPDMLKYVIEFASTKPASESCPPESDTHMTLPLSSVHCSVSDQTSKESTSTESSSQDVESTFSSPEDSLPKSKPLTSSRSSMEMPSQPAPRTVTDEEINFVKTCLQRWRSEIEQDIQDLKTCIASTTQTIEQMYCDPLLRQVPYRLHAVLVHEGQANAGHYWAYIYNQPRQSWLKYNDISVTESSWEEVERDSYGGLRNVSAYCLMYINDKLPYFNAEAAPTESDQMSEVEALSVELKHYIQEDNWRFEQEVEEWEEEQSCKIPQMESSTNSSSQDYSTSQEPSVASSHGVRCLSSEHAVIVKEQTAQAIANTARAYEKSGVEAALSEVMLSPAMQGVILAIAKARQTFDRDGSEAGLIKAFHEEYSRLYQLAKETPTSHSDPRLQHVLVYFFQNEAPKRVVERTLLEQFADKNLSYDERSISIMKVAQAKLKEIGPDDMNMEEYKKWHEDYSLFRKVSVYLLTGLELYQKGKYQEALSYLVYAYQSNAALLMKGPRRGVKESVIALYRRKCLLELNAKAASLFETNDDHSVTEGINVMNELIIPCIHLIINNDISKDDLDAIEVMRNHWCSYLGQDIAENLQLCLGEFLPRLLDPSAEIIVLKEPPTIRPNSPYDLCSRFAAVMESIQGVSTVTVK", "outline": "as §1"}},
  "note": "A number with no mark means an inactive call.",
  "data": [
    {"smiles": "Cl.O=C(CCl)N1CCn2ncc(O)c2C1", "values": [
      {"measurement": "log2 ratio of Biotin-Ahx-Ub-VS probe labelling", "setting": "[1]", "result": -0.754},
      {"measurement": "log2 ratio of Biotin-Ahx-Ub-VS probe labelling", "setting": "[2]", "result": -0.609},
      {"measurement": "log2 ratio of Biotin-Ahx-Ub-VS probe labelling", "setting": "[3]", "result": "-1.05 (active)"},
      {"measurement": "log2 ratio of Biotin-Ahx-Ub-VS probe labelling", "setting": "[4]", "result": -0.877},
      {"measurement": "log2 ratio of Biotin-Ahx-Ub-VS probe labelling", "setting": "[5]", "result": "-1.17 (active)"}
    ]}
  ]
}
